Molecules are shown by their SMILES. Results filed as inconclusive are left out. The source made the active and inactive calls. Rule for the calls: active = hit-call score of the fitted dose curve at least 0.9, where 1 is the maximum; inconclusive = response in the unintended direction; inactive = score below 0.9.

This test is described as follows: CCTE_Simmons_MITO_viability: CellTiter-Glo Viability Assessment for CCTE's HepG2 Seahorse XF Respirometric Screening Assay [post-hoc], Simmons Lab (AID 2284007).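 For AC50: cells exposed to chemical for 90 min before the ATP read; actives lower ATP signal relative to DMSO baseline meaning reduced viability.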 The protocol:
CCTE_Simmons_MITO is cell-based, respirometric assay using HepG2 cells and a Seahorse XF Analyzer to measure oxygen consumption rates over four temporal phases spanning a total of 72 minutes: pre-injection (pre-treatment), basal (following test compound injection), maximal (following FCCP uncoupler injection), and inhibited (following rotenone/antimycin A injection)CCTE_Simmons_MITO_viability is one of 4 assay components measured from the CCTE_Simmons_MITO assay. It is designed to make measurements of ATP content, a form of viability reporter, as detected with bioluminescence signals by Luciferase-coupled ATP quantitation technology. Data from the assay component CCTE_Simmons_MITO_viability was analyzed at the endpoint, CCTE_Simmons_MITO_viability, in the positive analysis fitting direction relative to DMSO as the negative control and baseline of activity. Using a type of viability reporter, measures of ATP content for loss-of-signal activity can be used to understand the viability. To generalize the intended target to other relatable targets, this assay endpoint is annotated to the cell cycle intended target family, where the subfamily is cytotoxicity.
Test chemicals were administered as a titrated series of 7 concentrations from 125 nM up to 100 uM [final] for 90 minutes prior to single endpoint detection. Three biological replicates of technical singles were run for every chemical concentration tested. Dimethylsulfoxide [DMSO] was used as the vehicle control. Dichlone [DCNQ] was used as the positive control and was administered as a titrated series of 8 concentrations from 10 nM up to 100 uM [final].
With `CC(=O)N1CCN(c2ccc(OC[C@H]3CO[C@](Cn4ccnc4)(c4ccc(Cl)cc4Cl)O3)cc2)CC1`, the call was inactive.

As to `NC(=O)c1nc(-c2cccc(-c3cc(F)ccc3OCC(F)(F)C(F)(F)F)c2)n[nH]1`, the compound was called inactive.

For `CC1(C)NC(=O)N(c2ccc([N+](=O)[O-])c(C(F)(F)F)c2)C1=O`, the compound was called inactive.

By AC50 is commonly meant the concentration giving half of the maximal activity seen. Regarding `CC(C)(C)c1csc(-c2cc3cc(OCc4ccccc4CC(=O)O)ccc3o2)n1`, the AC50 was 50 µM (active).

With `CN1C(=O)N(c2ccccc2Br)Cc2cnc(Nc3ccc4c(c3)OCC(CO)O4)nc21` (configuration not stated), the AC50 is 33.7 µM (active).

In the case of `Cc1cc2c(cc1C(F)(F)F)N(C(=O)Nc1ccc(Oc3cccnc3C)nc1)CC2`, the compound was called inactive.

As for `Cc1cc(F)ccc1-c1cc(N2CC[C@@H](O)[C@H]2CO)ncc1N(C)C(=O)C(C)(C)c1cc(C(F)(F)F)cc(C(F)(F)F)c1`, the call was inactive.

For `O=C(O)Cc1cc(I)c(Oc2ccc(O)c(I)c2)c(I)c1`, the call was inactive.

Regarding `Cc1c2ccccc2c(C)c2c1ccc1ccccc12`, the AC50 was 19.4 µM (active).

Consider `O=C1CCC(C2CCCCC2)CC1`, for which the result was inactive.

`CC(C)(O)c1ccc(CNC(=O)c2cccnc2Oc2ccc3nonc3c2)cc1`: the result was inactive.

On to `CC(C)(c1cc(Br)c(O)c(Br)c1)c1cc(Br)c(O)c(Br)c1`, for which the compound was called inactive.

Consider `CN(C)c1ccc(C(=C2C=CC(=[N+](C)C)C=C2)c2ccc(N(C)C)cc2)cc1`, for which the AC50 is 21.4 µM (active).

As to `C[C@]12CC[C@@H]3c4ccc(O)cc4CC[C@H]3[C@@H]1CC[C@H]2O`, the compound was called inactive.

Turning to `CC/C(=C(/CC)c1ccc(O)cc1)c1ccc(O)cc1`, the AC50 was 12 µM (active).

With `O=C1c2ccccc2C(=O)N1CCc1noc(-c2ccc(CN3CCCCCC3)s2)n1`, the result was inactive.

As for `CCCCOC(=O)c1ccc(O)cc1`, the call was inactive.

Regarding `NCc1cccc(C2CCN(C(=O)c3ccc(C#Cc4ccccc4F)o3)CC2)c1`, the compound was classed as inactive.

For the compound `CCCCCCCCCC(=O)O`, the result was inactive.

Regarding `CCN(Cc1cccnc1)C(=O)c1cccc(Cl)c1[C@]1(C)C(=O)N(Cc2ccc(OC)cc2OC)c2ccc(Cl)cc21`, the compound was classed as inactive.

`CCCCCCCCCCCC[N+](C)(C)C`: the compound was called inactive.

For the compound `OC12N=C(c3ccccc3)SC1Cc1cc(Cl)ccc12` (configuration not stated), the compound was called inactive.

Values taken from PubChem BioAssay (EPA / NIEHS).
